# The list is not random: actives were taken first. Their share in the collection is about 2.9%.
# ADAM17 inh: ADAM17 inhibition, QFRET primary screen. 370,000 compounds, 0.83% hits. inhibition, % at 6.95 µM. P78536. recombinant ADAM17, EDANS/DABCYL FRET peptide cleavage;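 active = inhibition above the mean of compounds lying between control limits plus 3 SD, set per campaign, cut at about 8.5% in these data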;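 also: 0% = DMSO-only wells as the low control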
# PLCg1 inh: blocks human PLC-gamma1 enzyme activity. AID 720700. purified PLC-gamma1, fluorogenic substrate, fluorescence. 370,000 compounds, 0.84% hits. inhibition, % at 12.2 µM. P19174; in the data active = inhibition above about 9.5%
# KLK7 zymogen act: proKLK7 (human) activation, primary screen; 370,000 compounds, 0.9% hits; purified proKLK7, EDANS-DABCYL substrate fluorescence; 100% is mature enzyme control, 0% vehicle; activation, % at 7 µM;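 active = activation above the mean of all tested compounds plus 3 SD, computed per campaign excluding outliers beyond control limits, cut at about 13% in these data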
# ADAM10 inh: inhibitors of human ADAM10 | AID 720582 | 370,000 compounds, 0.62% hits | inhibition, % at 7 µM | recombinant ADAM10, EDANS/DABCYL FRET peptide cleavage, 3 h;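 active = inhibition above a per-campaign cutoff equal to the mean of compounds falling between control-based bounds plus 3 SD, cut at about 20% in these data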;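 also: 0% = DMSO wells while the 100% control is not disclosed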
# PLC-beta3 inh: inhibitors of human phospholipase C beta3; Q01970; Purified PLC-beta3, fluorogenic substrate, fluorescence; inhibition, % at 12.2 µM; 370,000 compounds, 0.18% hits; AID 720704; in the data active = inhibition above about 11%;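 also: 0% = median of compound wells on plate and 100% = full blocker control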
# KLK7 act conf: proKLK7 activation, confirmation; shares compounds with KLK7 zymogen act; purified proKLK7, EDANS-DABCYL substrate fluorescence; scaled: vehicle 0, mature enzyme 100; activation, % at 7 µM; 3,200 compounds, 68% hits; AID 686949;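 active = activation, as change over the incubation, above the mean of all tested compounds plus 3 SD, cut at about 13% in these data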
# EDANS interfere: optically interferes with EDANS-DABCYL signal, flagging KLK7 hits; shares compounds with KLK7 zymogen act; EDANS-DABCYL substrate fluorescence interference, no enzyme, 4 h; solvent 0%, active enzyme control 100%; activation, % at 7 µM; 3,200 compounds, 80% hits;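 active = activation above the all-compound mean plus 3 SD, ignoring values outside control-based bounds, cut at about 4.8% in these data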;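 also: value is the 4 h activation minus the activation read at time zero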
# K7 EDANS ctr: optically interferes with EDANS-DABCYL fluorescence, kallikrein-7 activator counter-screen; EDANS-DABCYL peptide fluorescence interference, no enzyme; AID 720493; EC50, µM; 250 compounds, 20% hits; shares compounds with KLK7 zymogen act;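 active = compounds that raise the fluorescence signal in this interference counterscreen, with EC50 at or below 10 µM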;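 also: intact quenched peptide substrate alone read at 355 nm excitation and 520 nm emission; signal is fluorescence gain from T0 to T4 after four hours at room temperature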
# * hit, by the source's call; i = inactive; x = no result given.
SMILES,ADAM17 inh,PLCg1 inh,KLK7 zymogen act,ADAM10 inh,PLC-beta3 inh,KLK7 act conf,EDANS interfere,others
Cc1oc2c(c(C)cc3oc(=O)c(CC(=O)N[C@@H](CCCNC(N)=O)C(=O)O)c(C)c32)c1C,-89.5,i,22.0*,-233.4,i,20.9*,13.8*,K7 EDANS ctr=>69.5
COc1ccc2oc(C(=O)Nc3nnc(C)s3)c(C)c2c1,-79.4,-220.9,20.8*,-354.2,-271.4,0.9,3.5,
CCOC(=O)NC(NC(=O)OCC)C(=O)c1ccc(F)cc1,2.2,7.8,-0.4,6.9,8.2,x,x,
CN1c2ccccc2-c2nc3ccccc3n2C1c1ccccn1 (stereo not given),i,i,34.0*,i,i,7.0,3.1,
O=C(NC(=O)c1c(F)cccc1F)Nc1cccc(Oc2ncc(Cl)cn2)c1,1.6,-1.7,0.0,-1.2,0.5,x,x,
Cc1ccc(-c2ccc(CN3C(C)C(=O)N(Cc4cn(CCC5OCCO5)nn4)CCS3(=O)=O)cc2)cc1 (stereo not given),2.6,-4.4,-0.3,-6.2,-4.8,x,x,
CCc1cc2c(=O)c(-c3cscn3)coc2c(CN(C)C)c1O,-240.9,i,30.2*,i,i,62.8*,71.1*,
Cc1sc(-c2ccccn2)nc1OC(=O)c1ccc(Cl)cc1,0.3,-2.3,-0.3,0.7,-3.6,x,x,
CCN(CC)CCNC(=O)c1cc2cc3ccc(OC)cc3nc2o1,i,i,23.9*,i,i,76.3*,84.2*,
CN1C=CC2=C(C#N)C(N)C(C#N)(C#N)[C@H](c3ccccc3)[C@H]2C1 (stereo not given in full),-224.2,-341.0,38.9*,i,i,22.0*,18.1*,K7 EDANS ctr=>69.5
COc1cccc(C2NC(c3cccc(OC)c3O)C(C)C(=O)C2C)c1O (stereo not given),0.6,-1.4,0.9,0.8,-7.9,x,x,
CCCn1nc(C(=O)Oc2ccc3c(C)cc(=O)oc3c2)c2ccccc2c1=O,i,i,54.1*,i,i,68.2*,72.2*,
S=C(Nc1ccccc1Cl)OCCN1CCCC12CCC(c1ccccc1)CC2 (stereo not given),-7.1,-1.8,x,-4.5,-0.6,x,x,
Cc1ccc(NC(=O)C2CCN(c3nnc(-n4cccc4)s3)CC2)cc1C,1.5,7.3,0.7,2.7,2.6,x,x,
CCCCNc1nccnc1-c1cccc(C=O)c1,-85.7,-96.0,212.3*,-391.5,-129.6,299.2*,289.0*,
O=c1c2cc(N3CCOCC3)ccc2[nH]c(=S)n1Cc1cccc(Cl)c1,-8.1,-120.3,-0.7,-30.8,-155.2,x,x,
COC(=O)c1ccc(Cn2ccc3ccc(-c4ccc5ccn(Cc6ccc(OC)cc6)c5c4)cc32)cc1,-6.3,-76.8,-0.9,-18.3,-105.9,x,x,
CNc1cncc(-c2ccc(CN(C)C)cc2)n1,i,i,116.0*,i,i,72.3*,82.2*,
COC(=O)C1=C(C)N(CCCC(=O)O)C(=O)NC1c1cc2c(cc1[N+](=O)[O-])OCO2 (stereo not given),-25.6,-61.5,13.2*,-86.1,-105.5,13.1*,14.2*,
Cc1ccccc1CN1CCCCC(NC(=O)C2CCC2)C1=O (stereo not given),3.0,6.8,-0.2,1.2,4.3,x,x,
NS(=O)(=O)c1ccc(N=Cc2c(O)n(-c3nccs3)c(=O)c3ccccc23)cc1,-79.5,-328.5,22.9*,-212.0,-461.5,18.2*,19.7*,
CO/N=C/c1ccc(Sc2ccc(C)cc2)c([N+](=O)[O-])c1,5.2,4.7,-0.3,0.3,3.4,x,x,
CSc1ccc(/C=C/C(=O)OCC(=O)NC2CCCC2)cc1,-291.7,-238.8,18.5*,i,-329.4,-1.6,3.5,
COc1ccc(-c2ccnc3nc(/N=C/N(C)C)nn23)cc1,i,-387.5,44.0*,i,i,65.6*,63.2*,
COc1cccc2c3c(c(C)nc12)CC(C)O3 (stereo not given),-104.6,-147.1,47.8*,-268.4,-196.6,8.2,11.8*,
SMILES,ADAM17 inh,PLCg1 inh,KLK7 zymogen act,ADAM10 inh,PLC-beta3 inh,KLK7 act conf,EDANS interfere,others
CC(C)C(=O)NC(=S)/C=C1/N(C)c2ccccc2C1(C)C,-5.9,-7.0,0.3,-4.9,-11.9,x,x,
CCSc1nc2c(c(=O)[nH]1)C(c1ccc(C)cc1)C1=C(CCCC1=O)N2 (stereo not given),-98.8,-107.6,17.2*,-344.6,-133.1,-7.5,-7.1,
O=C(c1cccs1)N1CC[C@H]2[C@H](CCCN2Cc2ccc(F)cc2)C1,-3.5,0.3,0.3,-6.8,0.2,x,x,
CCCCN(CC)CCNC(=O)c1cc2c(=O)[nH]c3ccc(C)cc3c2s1,-330.4,-282.4,15.7*,i,-375.6,-47.3,-54.5,
O=C1NC(=O)/C(=C/c2ccc(-c3cc(C(=O)O)ccc3Cl)o2)S1,-4.4,-95.0,0.3,-15.8,-108.4,x,x,
COc1ccc([N+](=O)[O-])cc1-c1[nH]c(-c2ccc(C(=O)O)cc2)nc1-c1ccccc1,-0.5,0.8,0.3,2.3,-7.1,x,x,
O=C(NC(c1ccccc1)c1cc(Cl)c2cccnc2c1O)c1cccnc1 (stereo not given),5.4,3.2,-0.3,0.4,8.6,x,x,
COc1cc2cc(CN(CCCN3CCOCC3)Cc3nnnn3Cc3ccccc3)c(=O)[nH]c2cc1OC,-223.4,-471.3,15.4*,i,i,-12.5,-8.0,
CC(C)(C)c1ccc(S(=O)(=O)N2CCC(c3cn4ccccc4n3)CC2)cc1,-17.3,-56.5,-1.4,-44.4,-82.5,x,x,
C[C@@H]1CN([C@H](C)CO)C(=O)Cc2cc(NC(=O)CCC(F)(F)F)ccc2O[C@@H]1CN(C)C(=O)Nc1ccccc1,1.1,2.2,0.5,7.5,2.2,x,x,
COc1ccc(C(=O)Cc2cc3cccc(OC)c3oc2=O)cc1,0.4,-0.6,1.0,1.7,-4.2,x,x,
CCN(CC)C(=O)C1=C(C)N(CCC2=CCCCC2)C(=O)C(CC(=O)NCC2CCCCC2)C1 (stereo not given),2.7,0.3,-0.4,5.9,3.8,x,x,
CNc1nc(N(C)C)nc(N(C)C)n1,-5.9,0.9,-0.3,1.3,6.1,x,x,
COc1cc2c(cc1OC)C(C)=NC1(CCCCC1)C2,i,i,101.0*,i,i,61.1*,65.6*,
CS(=O)(=O)N(CC(=O)Nc1ccccc1C(=O)N1CCOCC1)c1ccc2c(c1)OCO2,-5.8,-2.1,-0.1,8.3,-1.2,x,x,
COc1ccc2cc3cc(C(=O)NC(C)C)oc3nc2c1,i,i,34.5*,i,i,78.1*,83.0*,
O=C(Oc1cc2oc(=O)c3c(c2cc1Cl)CCCC3)c1cccs1,i,i,61.6*,i,i,260.2*,222.8*,
COC(=O)C1=C(C)N(CCCC(=O)O)C(=O)NC1c1ccccc1OS(=O)(=O)c1ccccc1[N+](=O)[O-] (stereo not given),-1.7,2.0,-1.1,-6.0,0.2,x,x,
Nc1ccccc1-c1nc2ccccc2c(=O)o1,-91.9,-225.3,15.1*,-197.9,-254.3,5.8,4.0,

# Compound activity from PubChem BioAssay.
